Peg3 imprint: qHTS Assay for Compounds that Induce Erasure of Genomic Imprints; hit rate 0.02% among 110,000; mouse ES Peg3-LacZ reporter, beta-gal luminescence, 40 h; AID 1948, 2009; Potency, µM (highest dose often 60.7 µM), for the others: at the highest dose activity change, positive = activation, usual class: activators
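Each well holds 300 Peg3LacZ-Neo (maternal) female ES cells incubated 40 h at 37C, 5% CO2. LacZ is measured by BetaGlo luminescence, with AC50 and maximum efficacy derived from dose-response curves.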
HEK293 cAMP cs: qHTS Assay for Agonists of the Thyroid Stimulating Hormone Receptor: Activators of Intracellular cAMP Concentrations in Parental HEK 293; parental HEK293 CNG cAMP sensor, membrane potential fluorescence; Potency, µM (series often up to 57.1 µM), for inactives: at the highest dose activation, most hits filed as activators; hit rate 2.5% among 73,000; note: % of control where 0% means no effect; nearly all actives have a fitted effect of over 55% in size
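Parental HEK 293 cells stably expressing a modified CNG channel (no TSHR) report cAMP rise as membrane depolarization. Membrane potential dye with 100 uM RO 20-1724 was loaded for 60 min at room temperature, then compound added for 30 min; fluorescence read at 590 nm.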
TSHR ag: qHTS Assay for Agonists of the Thyroid Stimulating Hormone Receptor | AID 926, 2007 | HEK293-CNG-TSHR cells (CNG channel as cAMP sensor), membrane potential dye, cAMP | Thyrotropin receptor (Homo sapiens), P16473 | Potency, µM (series often up to 57.1 µM), inactives show at the top dose activation, hits mostly activators | hit rate 0.48% among 73,000; active = well fitted activation curve with a large enough effect in the main read-out, with a control signal flat, not every such curve was filed as active; inconclusive = small, poorly fitted or top-dose-only effect, or a change in a side signal; inactive = no such curve, though single readings can be large or run the other way; % of control where 0% means no effect;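 note: the control signal comes from parental cells without the receptor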
Target sequence (P16473 whole entry, looked up): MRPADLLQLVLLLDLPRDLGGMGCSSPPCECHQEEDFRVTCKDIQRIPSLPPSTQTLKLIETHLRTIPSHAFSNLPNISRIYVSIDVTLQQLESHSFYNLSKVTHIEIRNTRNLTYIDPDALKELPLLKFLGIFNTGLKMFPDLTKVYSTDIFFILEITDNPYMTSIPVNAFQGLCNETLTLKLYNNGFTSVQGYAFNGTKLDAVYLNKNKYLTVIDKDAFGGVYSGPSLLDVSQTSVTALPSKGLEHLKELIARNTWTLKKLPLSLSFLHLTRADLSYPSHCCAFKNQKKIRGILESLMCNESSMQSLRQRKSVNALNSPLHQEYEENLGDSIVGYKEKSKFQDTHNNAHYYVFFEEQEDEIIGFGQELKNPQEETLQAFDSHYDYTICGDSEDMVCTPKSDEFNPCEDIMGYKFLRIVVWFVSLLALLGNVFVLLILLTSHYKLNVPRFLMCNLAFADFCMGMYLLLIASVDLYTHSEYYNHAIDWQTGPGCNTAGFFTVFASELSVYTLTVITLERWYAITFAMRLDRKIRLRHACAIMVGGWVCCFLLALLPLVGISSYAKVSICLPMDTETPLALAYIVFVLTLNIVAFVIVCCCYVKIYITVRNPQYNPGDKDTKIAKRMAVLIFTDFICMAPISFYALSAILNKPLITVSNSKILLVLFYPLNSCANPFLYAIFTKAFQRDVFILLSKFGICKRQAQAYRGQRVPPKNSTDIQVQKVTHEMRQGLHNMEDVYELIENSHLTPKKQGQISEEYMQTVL
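HEK 293 cells stably expressing TSHR and a cAMP-gated CNG channel; parental CNG-only cells as counterscreen. Cells preloaded 60 min with membrane potential dye plus 100 uM RO 20-1724, then compound 30 min; fluorescence read at 590 nm.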
* marks the source's active call; other numbers are inactive results; ? = inconclusive; · = no result given; ! = not confirmed by another sample; [ ] = remark or other dose. This excerpt belongs to a sample that is enriched for hits. Unless noted, calls come from the whole dose curve; as a rule, active = well fitted activation curve with a large enough effect; inconclusive = small, poorly fitted or top-dose-only effect; inactive = no such curve, though single readings can be large or run the other way. Potency is the fitted concentration of half-maximal effect.

SMILES	Peg3 imprint	HEK293 cAMP cs	TSHR ag
CC1CCCC(C)N1C(=O)Cn1c(SCC(=O)NCc2ccc3c(c2)OCO3)nc2ccccc21 (centres undefined)	-17%	16µM*	?
O=C(c1ccccc1CCc1ccccc1)N1CCN(c2ccccn2)CC1	-24%	16µM*	?
Cc1cccc(NC(=O)Cn2c(=O)nc(-c3ccccc3)c3ccccc32)c1C	-3%[10.9 µM]	·	·
Cc1ccccc1-n1c(=O)c2c3c(sc2n2cnnc12)CCCC3	-5%[10.9 µM]	·	·
C=CCOc1c(Cl)cc(/C=N/O)cc1OC	2%	9%[11.4 µM]	7%[11.4 µM]
COC(=O)CSc1nc2ccccc2o1	-1%	13%	5%
COc1ccc(-n2nnnc2SCC(=O)Nc2cccc(C)n2)cc1OC	-7%	16%	7%
O=C(O)/C=C(/C(=O)O)[C@]12CCN3CC4=CCO[C@@H]5CC(=O)N[C@@H]1C5[C@H]4C[C@H]32 (some centres undefined)	4%[10.9 µM]	·	·
CCC(Sc1nc2ccccc2s1)C(=O)Nc1nnc(C)s1 (centres undefined)	-9%	20µM*	?
CCN(CC)S(=O)(=O)c1ccc(N2CCCC2)c(C(=O)OCC(=O)/C(C#N)=C(\C)N)c1	-14%	15%	25µM*
O=C(CSc1nnc(CNc2ccc(F)cc2)n1Cc1ccccc1)NCc1ccco1	-18%	16%	10%
NC(N)=NC(N)=Nc1ccccc1 (tested in a mixture with another compound)	-9%[10.9 µM]	-1%[11.4 µM]	-2%[11.4 µM]
Cc1nn(-c2ccccc2)c2sc(C(=O)N3CCOCC3)cc12	-8%	?	?
CN(C)c1ncc2nc(CCc3ccccc3)c(=O)n(Cc3cccs3)c2n1	-14%	?	?
O=c1c(O)c(-c2ccccc2)oc2ccc3occc3c12	-16%	·	·
C=CCn1c(C)cc(C(=O)CSc2nnc(Cc3ccccc3)o2)c1C	-20%	?	?
COc1cccc(-c2nc(NCc3ccccc3)c3ccccc3n2)c1	-16%	32µM*	?
Cc1ccc(C)c([C@@H]2NC(=O)c3ccccc3N2)c1	-29%[10.9 µM]	16%[11.4 µM]	0%[11.4 µM]
CCOC(=O)Cn1nnnc1C(CC)N(Cc1cc2c(C)cc(C)cc2[nH]c1=O)C1CCCC1 (centres undefined)	-6%	0%	12%
Cc1ccc(C(=O)CSC2=C(C#N)C(c3ccco3)C3=C(CC(C)(C)CC3=O)N2)cc1 (centres undefined)	-19%	8%	14%
O=C(NCc1ccccc1)c1ccc(Cc2nc3ccccc3[nH]2)cc1	·	5%	-6%
CC1=C(C(=O)Nc2ccccc2Br)C2(CCC(C)CC2)OC1=O (centres undefined)	-10%[10.9 µM]	·	·
Cc1nn(Cc2ccccc2)c2sc(C(=O)N3CCN(Cc4ccc5c(c4)OCO5)CC3)cc12	-19%	-4%	17%
C[C@@]12CC[C@@H]3[C@H](CCC4=CC(=O)CC[C@]43C)[C@@H]1CC[C@@H]2C(=O)Cn1cnc2c(=S)nc[nH]c21	-2%[10.9 µM]	-4%[11.4 µM]	0%[11.4 µM]
Cc1ccc(-c2nnc(CSc3nnc(COc4ccccc4)n3-c3ccc(C)cc3)o2)cc1	-27%	25µM*	?
SMILES	Peg3 imprint	HEK293 cAMP cs	TSHR ag
O=C(Nc1cccc(-c2nc3cccnc3s2)c1)c1cccc(Br)c1	10%[10.9 µM]	·	·
Cc1ccc(C)n1-c1ccc(-c2nnco2)cc1	-15%	4%	2%
Cc1cc2oc(=O)cc(CN3CCC(C)CC3)c2cc1Cl	1%	25µM*	?
CC12C=C(/C=C/CCc3ccco3)C(C)(C1)C(CCc1ccco1)CC2=O (centres undefined)	·	1%[11.4 µM]	-5%[11.4 µM]
CCOC(=O)c1c(Nc2cccc(C(=O)OC)c2)nnc(-c2ccccc2)c1-c1ccccc1	-19%[10.9 µM]	·	·
O=C1CC(N2CCN(c3ccccc3Cl)CC2)C(=O)N1c1ccccc1 (centres undefined)	-16%	0%	-3%
c1ccc(CNc2nc(-c3cccnc3)nc3ccccc23)cc1	-16%	?	?
O=C(C1CC1)N1CCc2cc(Br)cc(S(=O)(=O)N3CCN(c4ccccn4)CC3)c21	-10%	16µM*	?
CCc1nn2c(=O)cc(COC(=O)c3cccc(NC(=O)CCc4ccccc4)c3)nc2s1	-5%[10.9 µM]	·	·
CC(C)NC(=O)c1ccccc1-c1nc(-c2ccccc2Cl)no1	-13%	?	?
Cc1cccc(NC(=O)CN2C(=O)COc3ccc(S(=O)(=O)N4CCC(C)CC4)cc32)c1C	-6%[10.9 µM]	·	·
COc1ccc(CNC(=O)c2cc3cc4ccc(C)cc4nc3o2)cc1	-15%[10.9 µM]	·	·
COc1cccc(C(=O)NCCSc2c(-c3ccc(F)cc3)[nH]c3ccccc23)c1OC	-15%[10.9 µM]	·	·
O=C(NCCSc1c(-c2ccc(Br)cc2)[nH]c2ccccc12)c1ccc(S(=O)(=O)N2CCOCC2)cc1	-19%[10.9 µM]	·	·
Cc1ccc(S(=O)(=O)N2CCN(C3CCN(Cc4ccccc4)CC3)CC2)cc1	-7%	18%	9%
C=C1C(CCl)(CCl)C2(Cl)C(Cl)C(Cl)C1(Cl)C2(Cl)Cl (centres undefined)	-21%	18%	40µM*
CCN(CC)CCCCNC(=O)c1ccc(Cc2nc3ccccc3[nH]2)cc1	·	-6%	-3%
CC(CCC(=O)O)(c1cc(Br)c(O)c(Br)c1)c1cc(Br)c(O)c(Br)c1	-15%[10.9 µM]	1.3µM*	?
CN(C)CCCNC(=O)C(=O)NCC(c1ccc2c(c1)OCO2)N1CCOCC1 (centres undefined)	28%[10.9 µM]	·	·
COc1cccc(-n2nnnc2SCC(=O)Nc2cccc(C)n2)c1	-4%	25µM*	?
Cc1sc2ncnc(-n3cnc4ccccc43)c2c1C	1%	-5%	-3%
COC(=O)c1cc(-c2ccc3ccccc3c2)[nH]c(=O)c1C#N	2%[10.9 µM]	11%[11.4 µM]	1%[11.4 µM]
COc1ccc(NCc2cc3cc4c(cc3n(CC(=O)Nc3ccc(F)cc3F)c2=O)OCO4)cc1	4%[10.9 µM]	·	·
CCC(=O)C1=C(c2ccc(Cl)cc2)N(C(=O)CC)n2c(C)nnc2S1	-8%[10.9 µM]	·	·
Clc1ccccc1C(c1ccccc1)(c1ccccc1)n1ccnc1	-21%	21%[25.6 µM]	40µM*!
SMILES	Peg3 imprint	HEK293 cAMP cs	TSHR ag
c1ccc(COn2nnc3ccccc32)c(COn2nnc3ccccc32)c1	-25%	25µM*	?
Cc1ccc(OCC(O)Cn2c(=N)n(CCN3CCOCC3)c3ccccc32)cc1 (centres undefined)	-13%	20µM*	?
Cc1cc(OCC(=O)N(Cc2ccc(N(C)C)cc2)CC2CCCO2)ccc1Cl (centres undefined)	4%[10.9 µM]	·	·
O=C1CC(N2CCN(C3CCc4ccccc4C3)CC2)C(=O)N1c1ccccc1 (centres undefined)	-10%	25µM*	?
Clc1c(CSc2nc3ccccc3o2)nc2sccn12	-35%	32µM*	?
CCCC[C@H]1C[C@@H]1[C@@H]1N(C(C)=O)[C@H](c2cccc(OC)c2)CC12CC2	-15%	20µM*	?
COC(=O)[C@@]1(Cc2ccc(F)cc2)[C@H]2c3cc(C(=O)N4CCCC4)n(Cc4ccc(S(C)(=O)=O)cc4)c3C[C@H]2CN1C(=O)c1ccccc1	-9%	16µM*	?
CN(C)CCC[C@@H]1c2ccccc2Oc2ccc(C(F)(F)F)cc21	-13%[10.9 µM]	15%[11.4 µM]	10%[11.4 µM]
